# Results taken from the supplement of paper PMC10849652.
# The full data set covers some 7,900 targets. This sample favours those with a hit. About 0.6% of all pairs of compound and target were hits. A number with no mark means an inactive call.
# Key:
# Test in all cases: log2 fold change, soluble protein after heating vs DMSO (PISA); higher = thermal stabilisation; K562 cells, 10 uM, 30 min; active = over 0.2 and 3.5 SD of the protein, either way, in both replicates (recomputed)
# [1] = compound: C#Cc1cccc(Nc2ncnc3cc(OCCOC)c(OCCOC)cc23)c1 [erlotinib]
# How it was run: (§1)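 K562 cells at 2×10^6 cells/mL were given 10 μM compound for 30 min. Aliquots then went through 3 min of heating across 48°C-58°C, were pooled, and were extracted in PBS with 0.5% NP-40 at 4°C, and the supernatant after 21,000xg for 90 min was quantified by TMTpro 16plex LC-MS/MS with channel sums equalised. Thermal stability relative to control samples, from duplicates, is given as log2 fold change.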
# [2] = compound: C/C(=N\NC(=O)C1=CC(=CC=C1)S(=O)(=O)N2CCOCC2)/C3=C(C=CC(=C3)Cl)O
# How it was run: as §1
# [3] = compound: C1=CC(=C(C=C1Cl)C2=NC3=NC=CN=C3C(=N2)NC4=CC=NC=C4)F
# How it was run: as §1
# [4] = compound: C1=CC(=CC=C1C2=NC3=C(N2)C=C(C=C3)C(=O)N)OC4=CC=C(C=C4)Cl
# How it was run: as §1
# [5] = compound: C1=CC2=C(C=CC(=C2)/C=C\3/C(=O)NC(=NCC4=CC=CS4)S3)N=C1
# How it was run: as §1
# [6] = compound: C1=CC2=NC=CN=C2C=C1/C=C/3\C(=O)NC(=O)S3
# How it was run: as §1
# [7] = compound: C1=CC=C(C=C1)C2=NC(=C(N2)C3=CC=NC=C3)C4=CC(=C(C=C4)Cl)O
# How it was run: as §1
# [8] = compound: C1=CC=C2C(=C1)C3=NNC4=CC=CC(=C43)C2=O
# How it was run: as §1
# [9] = compound: C1CCN(C1)C(=O)NC2=CC=CC(=C2)NC3=NC=C(C(=N3)NCCC4=CN=CN4)Br
# How it was run: as §1
# [10] = compound: C1CN(CCC1(CC2=CC=C(C=C2)Cl)N)C3=NC=NC4=C3C=CN4
# How it was run: as §1
# [11] = compound: C1COCCN1CCN2C3=CC=CC=C3N=C2NC(=O)C4=CC(=CC=C4)[N+](=O)[O-] [IRAK-1-4 Inhibitor I]
# How it was run: as §1
# [12] = compound: C=CC(=O)N1CCC[C@@H](n2nc(-c3ccc(Oc4ccccc4)cc3)c3c(N)ncnc32)C1 [ibrutinib]
# How it was run: as §1
# [13] = compound: CC(=O)c1cnc2ccc(-c3cc(Cl)c(O)c(Cl)c3)nc2c1N[C@H]1CC[C@H](CN(C)C)CC1
# How it was run: as §1
# [14] = compound: CC(C)(C)Cn1c(N)nc2ccc(-c3[nH]c(C(C)(C)C)nc3-c3ccc(F)cc3)nc21 [ralimetinib]
# How it was run: as §1
# [15] = compound: CC(C)(O)CC(=O)NCCn1ccc2ncnc(Nc3ccc(Oc4cccc(C(F)(F)F)c4)c(Cl)c3)c21
# How it was run: as §1
# [16] = compound: CC(C)C1=C2N=C(C=C(N2N=C1)NCC3=CC=CC=C3)NCCCCCCN
# How it was run: as §1
# [17] = compound: CC(C)C[C@@H](C=O)NC(=O)[C@H](CC(C)C)NC(=O)[C@H](CC(C)C)NC(=O)OCc1ccccc1
# How it was run: as §1
# [18] = compound: CC(C)N(C[C@H]1O[C@@H](n2cnc3c(N)ncnc32)[C@H](O)[C@@H]1O)[C@H]1C[C@@H](CCc2nc3cc(C(C)(C)C)ccc3[nH]2)C1 [pinometostat]
# How it was run: as §1
# [19] = compound: CC1=C(C(CC(=O)N1)C2=CC=C(C=C2)C(F)(F)F)C(=O)NC3=C(C=C4C(=C3)C=NN4)F
# How it was run: as §1
# [20] = compound: CC1=C(C2=C(C=C1)C(=O)C3=CC=CC=C3N2CCCN)C
# How it was run: as §1
# Sequence of UniProt Q9Y6M1 (Q9Y6M1 whole entry, looked up): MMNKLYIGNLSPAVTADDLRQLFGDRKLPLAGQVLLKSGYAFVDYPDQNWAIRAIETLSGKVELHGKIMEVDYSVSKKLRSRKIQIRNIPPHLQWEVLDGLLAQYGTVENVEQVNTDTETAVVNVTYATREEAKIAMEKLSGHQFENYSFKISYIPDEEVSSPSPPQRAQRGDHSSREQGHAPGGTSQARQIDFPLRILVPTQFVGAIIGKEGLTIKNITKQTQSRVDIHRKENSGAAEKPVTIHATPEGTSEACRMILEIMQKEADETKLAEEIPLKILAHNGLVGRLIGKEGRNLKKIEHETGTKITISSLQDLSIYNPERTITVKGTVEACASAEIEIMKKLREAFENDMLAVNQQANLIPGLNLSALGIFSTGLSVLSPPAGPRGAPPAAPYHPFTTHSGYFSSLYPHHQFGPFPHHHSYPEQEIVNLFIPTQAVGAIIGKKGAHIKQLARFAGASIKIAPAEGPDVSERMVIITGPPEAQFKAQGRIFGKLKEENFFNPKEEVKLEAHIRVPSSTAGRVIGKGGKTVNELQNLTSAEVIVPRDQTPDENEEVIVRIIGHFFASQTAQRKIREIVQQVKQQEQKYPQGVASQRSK
# Sequence of UniProt P40939 (P40939 whole entry, looked up): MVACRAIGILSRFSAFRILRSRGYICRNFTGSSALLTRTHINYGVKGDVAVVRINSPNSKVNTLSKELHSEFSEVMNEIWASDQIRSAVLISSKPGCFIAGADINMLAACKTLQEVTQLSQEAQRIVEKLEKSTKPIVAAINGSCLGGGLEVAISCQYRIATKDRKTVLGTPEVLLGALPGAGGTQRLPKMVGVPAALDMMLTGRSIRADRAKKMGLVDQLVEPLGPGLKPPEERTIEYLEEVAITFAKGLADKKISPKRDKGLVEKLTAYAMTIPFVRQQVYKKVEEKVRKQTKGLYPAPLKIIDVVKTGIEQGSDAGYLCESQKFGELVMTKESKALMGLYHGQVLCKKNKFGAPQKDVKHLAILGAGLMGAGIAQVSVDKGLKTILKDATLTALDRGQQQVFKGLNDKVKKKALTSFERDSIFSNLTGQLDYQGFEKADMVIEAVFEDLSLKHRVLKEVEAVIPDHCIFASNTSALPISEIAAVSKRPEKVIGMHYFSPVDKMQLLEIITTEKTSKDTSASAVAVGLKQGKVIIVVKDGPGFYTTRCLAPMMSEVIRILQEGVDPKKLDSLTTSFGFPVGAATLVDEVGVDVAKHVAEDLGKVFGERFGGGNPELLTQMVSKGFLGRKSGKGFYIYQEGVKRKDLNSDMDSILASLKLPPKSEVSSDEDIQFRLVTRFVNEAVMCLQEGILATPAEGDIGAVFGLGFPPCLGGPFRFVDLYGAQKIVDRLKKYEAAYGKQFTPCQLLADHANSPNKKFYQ
# Sequence of UniProt Q92769 (Q92769 whole entry, looked up): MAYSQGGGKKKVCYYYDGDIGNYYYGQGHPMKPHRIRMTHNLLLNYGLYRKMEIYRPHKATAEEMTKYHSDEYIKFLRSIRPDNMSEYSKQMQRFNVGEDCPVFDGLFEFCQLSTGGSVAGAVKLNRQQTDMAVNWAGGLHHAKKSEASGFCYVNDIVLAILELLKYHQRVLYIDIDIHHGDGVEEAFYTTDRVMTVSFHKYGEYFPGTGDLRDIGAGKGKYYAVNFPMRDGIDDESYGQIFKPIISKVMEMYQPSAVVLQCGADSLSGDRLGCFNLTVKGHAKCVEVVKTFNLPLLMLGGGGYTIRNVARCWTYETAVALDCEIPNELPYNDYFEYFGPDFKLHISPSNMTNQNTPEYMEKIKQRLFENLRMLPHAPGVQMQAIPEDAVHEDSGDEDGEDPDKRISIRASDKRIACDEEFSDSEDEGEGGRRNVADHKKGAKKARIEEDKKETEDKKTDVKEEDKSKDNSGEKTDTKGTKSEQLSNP
# Sequence of UniProt Q9UK99 (Q9UK99 whole entry, looked up): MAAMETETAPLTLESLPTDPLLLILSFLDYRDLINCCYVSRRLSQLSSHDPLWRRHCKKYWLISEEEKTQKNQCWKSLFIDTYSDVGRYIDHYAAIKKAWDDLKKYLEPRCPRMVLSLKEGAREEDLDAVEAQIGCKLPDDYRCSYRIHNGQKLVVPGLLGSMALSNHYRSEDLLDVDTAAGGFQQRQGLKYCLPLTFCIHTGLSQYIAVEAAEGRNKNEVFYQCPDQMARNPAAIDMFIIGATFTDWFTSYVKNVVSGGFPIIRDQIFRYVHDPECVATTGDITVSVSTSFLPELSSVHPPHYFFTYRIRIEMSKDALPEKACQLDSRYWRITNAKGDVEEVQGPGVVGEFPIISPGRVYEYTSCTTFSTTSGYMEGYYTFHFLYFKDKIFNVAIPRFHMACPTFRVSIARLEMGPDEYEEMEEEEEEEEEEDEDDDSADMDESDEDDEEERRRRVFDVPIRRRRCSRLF
# Sequence of UniProt Q8N4A0 (Q8N4A0 whole entry, looked up): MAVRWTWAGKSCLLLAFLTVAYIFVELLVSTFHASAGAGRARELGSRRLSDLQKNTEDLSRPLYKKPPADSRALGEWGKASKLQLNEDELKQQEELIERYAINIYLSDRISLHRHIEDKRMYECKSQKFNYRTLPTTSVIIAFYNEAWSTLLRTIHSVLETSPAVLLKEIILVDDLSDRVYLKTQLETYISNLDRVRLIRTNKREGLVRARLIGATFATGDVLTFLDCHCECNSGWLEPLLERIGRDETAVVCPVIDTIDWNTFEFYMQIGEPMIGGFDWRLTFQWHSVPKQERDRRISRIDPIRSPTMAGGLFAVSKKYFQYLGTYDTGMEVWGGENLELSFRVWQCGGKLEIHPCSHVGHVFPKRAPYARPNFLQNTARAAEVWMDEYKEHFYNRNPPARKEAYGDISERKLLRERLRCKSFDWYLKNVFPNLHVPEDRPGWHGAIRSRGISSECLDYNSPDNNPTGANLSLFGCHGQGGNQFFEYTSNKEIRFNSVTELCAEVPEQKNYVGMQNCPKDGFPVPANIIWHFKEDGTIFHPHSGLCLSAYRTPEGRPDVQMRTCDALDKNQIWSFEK
# Sequence of UniProt Q86YM7 (Q86YM7 whole entry, looked up): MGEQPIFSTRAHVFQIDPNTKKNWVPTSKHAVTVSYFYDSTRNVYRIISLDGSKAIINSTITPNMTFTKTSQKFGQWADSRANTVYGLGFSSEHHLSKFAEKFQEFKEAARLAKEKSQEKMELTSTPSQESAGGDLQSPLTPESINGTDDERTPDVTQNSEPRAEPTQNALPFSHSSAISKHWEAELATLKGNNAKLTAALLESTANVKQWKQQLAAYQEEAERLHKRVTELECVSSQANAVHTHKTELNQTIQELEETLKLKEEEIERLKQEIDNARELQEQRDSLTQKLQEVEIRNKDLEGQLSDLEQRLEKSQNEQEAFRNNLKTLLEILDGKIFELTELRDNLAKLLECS
# Sequence of UniProt O75146 (O75146 whole entry, looked up): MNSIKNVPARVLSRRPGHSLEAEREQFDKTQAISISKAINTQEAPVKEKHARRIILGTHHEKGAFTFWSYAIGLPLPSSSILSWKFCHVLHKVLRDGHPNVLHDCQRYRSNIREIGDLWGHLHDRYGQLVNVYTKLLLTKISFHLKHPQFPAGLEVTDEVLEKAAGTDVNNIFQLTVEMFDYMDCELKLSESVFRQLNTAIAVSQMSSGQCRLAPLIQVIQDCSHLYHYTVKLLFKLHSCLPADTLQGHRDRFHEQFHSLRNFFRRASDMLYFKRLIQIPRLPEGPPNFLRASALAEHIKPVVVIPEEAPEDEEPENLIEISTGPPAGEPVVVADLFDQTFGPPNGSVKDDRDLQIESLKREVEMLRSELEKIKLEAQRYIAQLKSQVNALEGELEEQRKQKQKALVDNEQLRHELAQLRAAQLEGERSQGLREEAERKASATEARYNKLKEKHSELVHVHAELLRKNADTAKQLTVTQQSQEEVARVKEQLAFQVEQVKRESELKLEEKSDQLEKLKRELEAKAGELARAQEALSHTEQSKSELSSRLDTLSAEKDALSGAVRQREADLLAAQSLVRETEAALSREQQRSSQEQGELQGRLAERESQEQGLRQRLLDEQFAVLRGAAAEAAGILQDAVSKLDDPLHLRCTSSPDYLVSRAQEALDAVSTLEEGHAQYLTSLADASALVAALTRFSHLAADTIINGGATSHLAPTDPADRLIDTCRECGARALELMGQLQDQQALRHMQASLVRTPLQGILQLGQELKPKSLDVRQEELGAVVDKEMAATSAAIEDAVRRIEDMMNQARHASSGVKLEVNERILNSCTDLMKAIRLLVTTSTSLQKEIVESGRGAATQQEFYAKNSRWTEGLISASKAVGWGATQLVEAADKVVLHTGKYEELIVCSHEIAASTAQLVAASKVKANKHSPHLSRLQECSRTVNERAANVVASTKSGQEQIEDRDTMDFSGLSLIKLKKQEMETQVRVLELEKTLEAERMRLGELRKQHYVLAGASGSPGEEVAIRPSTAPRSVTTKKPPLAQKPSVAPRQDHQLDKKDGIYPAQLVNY
# Sequence of UniProt P31943 (P31943 whole entry, looked up): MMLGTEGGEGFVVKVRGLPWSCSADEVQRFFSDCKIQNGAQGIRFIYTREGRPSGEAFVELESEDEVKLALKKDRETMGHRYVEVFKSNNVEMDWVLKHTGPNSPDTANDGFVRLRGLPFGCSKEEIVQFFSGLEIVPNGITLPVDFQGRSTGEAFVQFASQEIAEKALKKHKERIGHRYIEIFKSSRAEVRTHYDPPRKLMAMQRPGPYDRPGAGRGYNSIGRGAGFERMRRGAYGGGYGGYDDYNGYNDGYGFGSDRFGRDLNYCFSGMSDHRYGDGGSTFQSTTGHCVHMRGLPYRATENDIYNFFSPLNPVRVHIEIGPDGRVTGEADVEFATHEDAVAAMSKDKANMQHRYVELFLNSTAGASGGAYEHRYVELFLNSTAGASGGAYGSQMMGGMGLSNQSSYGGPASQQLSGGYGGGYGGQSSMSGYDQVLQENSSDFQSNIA
Target,log2 fold change [1],log2 fold change [2],log2 fold change [3],log2 fold change [4],log2 fold change [5],log2 fold change [6],log2 fold change [7],log2 fold change [8],log2 fold change [9],log2 fold change [10],log2 fold change [11],log2 fold change [12],log2 fold change [13],log2 fold change [14],log2 fold change [15],log2 fold change [16],log2 fold change [17],log2 fold change [18],log2 fold change [19],log2 fold change [20]
HOMER1 (UniProt Q86YM7),-0.103,-0.015,-0.05,0.016,0.021,0.074,-0.057,-0.015,0.062,-0.011,0.104,0.009,-0.043,0.004,0.03,0.034,-0.088,-0.225 (active),0.038,0.093
IGF2BP2 (UniProt Q9Y6M1),-0.013,-0.083,-0.255,-0.015,0.158,0.014,0.007,0.075,0.057,0.075,-0.168,0.048,-0.011,0.209,0.037,-0.249,0.106,0.477,0.087,-0.054
HIP1R (UniProt O75146),0.017,0.034,0.024,0.005,0.054,0.013,0.018,0.033,-0.004,-0.005,0.029,-0.027,-0.022,0.01,-0.034,-0.059,-0.003,0,-0.004,0.138
FBXO3 (UniProt Q9UK99),0.01,0.044,0.141,-0.018,-0.038,0.062,0.112,-0.003,-0.029,0.002,0.038,-0.003,-0.008,0.171,0.021,-0.014,0.031,0,0.014,-0.047
HNRNPH1 (UniProt P31943),0.043,0.102,-0.04,0.004,-0.035,-0.012,-0.016,0.007,-0.1,-0.023,-0.032,0.048,-0.176,-0.018,0,-0.427 (active),0.131,0.031,0.011,-0.045
HDAC2 (UniProt Q92769),0.757 (active),0.013,-0.02,-0.012,0.006,0.002,-0.011,-0.011,-0.025,0.023,0,-0.015,-0.046,-0.004,0.01,0.007,-0.04,-0.01,-0.006,0
GALNT4 (UniProt Q8N4A0),0.077,0.062,0.075,0.026,0.086,0.044,-0.012,0.008,0.006,0.005,0.038,0.011,-0.061,-0.003,-0.41 (active),-0.041,-0.002,0.014,-0.004,0.072
HADHA (UniProt P40939),-0.085,0.122,0.044,-0.18,0.042,0.02,0.07,0.271,-0.214,0.171,-0.001,0.175,-0.358,0.058,-0.132,0.43,-0.116,-0.064,-0.125,0.054
